From PubChem BioAssay AID623955 (NMMLSC, 2012)
Measured potencies and affinities stand elsewhere. Active and inactive are the calls of the source.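 Rule for the calls: active = fitted EC50, the concentration giving half the signal drop, under 100 µM; inactive = the rest.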

These molecules were tested against ATP-binding cassette sub-family B member 6 (Homo sapiens) (UniProt Q9NP58) (assay: concentration-dependent ABCB6 porphyrin transport blockade – K562-ABCB6 cells, flow cytometry, cherry pick 1, dose response (AID 623955)). Conditions: K562-ABCB6 porphyrin fluorescence, 1 h; series mostly up to 100 µM.
Chain of ATP-binding cassette sub-family B member 6 (Homo sapiens) (Q9NP58 whole entry, looked up): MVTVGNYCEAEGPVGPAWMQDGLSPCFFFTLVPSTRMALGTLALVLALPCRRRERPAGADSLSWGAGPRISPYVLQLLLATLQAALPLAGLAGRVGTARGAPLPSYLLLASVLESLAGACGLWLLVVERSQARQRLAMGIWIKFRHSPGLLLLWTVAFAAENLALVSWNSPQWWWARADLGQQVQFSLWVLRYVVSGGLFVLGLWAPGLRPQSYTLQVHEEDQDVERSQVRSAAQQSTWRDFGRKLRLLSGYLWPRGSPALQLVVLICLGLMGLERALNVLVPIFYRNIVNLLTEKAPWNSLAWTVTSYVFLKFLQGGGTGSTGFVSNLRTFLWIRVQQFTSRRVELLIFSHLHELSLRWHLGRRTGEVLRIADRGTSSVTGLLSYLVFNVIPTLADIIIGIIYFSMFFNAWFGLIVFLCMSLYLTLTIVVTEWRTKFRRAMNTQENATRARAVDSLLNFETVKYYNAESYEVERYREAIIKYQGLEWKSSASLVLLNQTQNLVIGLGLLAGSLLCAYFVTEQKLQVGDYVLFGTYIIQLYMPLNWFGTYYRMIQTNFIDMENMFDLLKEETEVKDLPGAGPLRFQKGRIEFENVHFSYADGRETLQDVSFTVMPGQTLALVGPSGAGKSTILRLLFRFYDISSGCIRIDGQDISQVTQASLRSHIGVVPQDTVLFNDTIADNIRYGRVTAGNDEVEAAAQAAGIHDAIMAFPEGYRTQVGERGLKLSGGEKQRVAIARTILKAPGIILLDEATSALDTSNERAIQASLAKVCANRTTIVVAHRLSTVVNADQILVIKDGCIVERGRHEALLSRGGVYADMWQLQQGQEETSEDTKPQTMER

outcome, inactive:
CCOC(=O)C(C)NC(=O)CCc1nnc2ccc(N3CCCCC3)nn12 (stereo not drawn)
CCOCCCNC(=O)CCc1nnc2ccc(N3CCCCC3)nn12
CCOC(=O)C(C)NC(=O)CCc1nnc2ccc(N3CCC(C)CC3)nn12 (stereo not drawn)
COC(=O)C(NC(=O)CCc1nnc2ccc(N3CCC(C)CC3)nn12)C(C)C (stereo not drawn)
CCOC(=O)N1CCN(CC(=O)Nc2ccc(C)cc2)CC1
COCCNC(=O)CCc1nnc2ccc(N3CCC(C)CC3)nn12
CCc1ccc(CNC(=O)C2Cc3cc(S(=O)(=O)N4CCCC4)ccc3N2C(C)=O)cc1 (stereo not drawn)
CC(C)CCNC(=O)CCc1nnc2ccc(N3CCC(C)CC3)nn12
CCN1CCN(C(=O)CCc2nnc3ccc(N4CCC5(CC4)OCCO5)nn23)CC1
CN1CCN(C(=O)CCc2nnc3ccc(N4CCC5(CC4)OCCO5)nn23)CC1
COC(=O)C(NC(=O)CCc1nnc2ccc(N3CCCCC3)nn12)C(C)C (stereo not drawn)
CC1CC(C)CN(C(=O)CCc2nnc3ccc(N4CCCCC4)nn23)C1 (stereo not drawn)
O=C(CN1CCCCC1)Nc1cccc(Br)c1
CCCNC(=O)CCc1nnc2ccc(N3CCC(C)CC3)nn12
CCN(CC)CCNC(=O)CCc1nnc2ccc(N3CCC(C)CC3)nn12
CC1CCN(C(=O)CCc2nnc3ccc(N4CCC5(CC4)OCCO5)nn23)CC1
COCCCNC(=O)CCc1nnc2ccc(N3CCC(C)CC3)nn12
CC1CCN(c2ccc3nnc(CCC(=O)NCCCOC(C)C)n3n2)CC1
